In PubChem BioAssay AID743158 (Broad Institute, 2013):
Potency and affinity values are given separately. Calls of active or inactive are those of the source.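 The calls were made as follows: active = cell killing with a fitted half-maximal concentration at most twice the top valid dose tried; inconclusive = flat fit between -70 and -30 percent, or an invalid fit; inactive = the rest.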

test: viability loss in A549 lung cancer cells – cell-based, CellTiter-Glo luminescence, dry powder, set 5, cytotoxicity control, dose response (AID 743158); conditions: CellTiter-Glo ATP luminescence, 72 h; series mostly up to 26 µM

| Structure (SMILES) | outcome |
| --- | --- |
| CCOC(=O)c1c(-c2ccc(F)cc2)csc1NC(=O)CN1CCN(C)CC1 | inactive |
| COC(=O)C1=C(C)N(Cc2ccc(Br)cc2)C(=S)NC1c1ccc(OC)cc1 (configuration not stated) | inactive |
| COC(=O)C1=C(C)N(Cc2ccc(Cl)cc2)C(=S)NC1c1ccc(Br)cc1 (configuration not stated) | inactive |
| Fc1ccccc1OCCn1c(=S)[nH]c2ccccc21 | inactive |
| Cc1ccc(OCCn2cnc3ccccc32)cc1 | inactive |
| CCOC(=O)c1c(NC(=O)CNCCN(C)C)sc(C)c1-c1ccccc1 | inactive |
| CCOC(=O)c1c(-c2ccc(OC)cc2)csc1NC(=O)CN(C)CC(=O)N(C)C | inactive |
